Compound activity: PubChem BioAssay, The Scripps Research Institute Molecular Screening Center
ADAM17 inh – inhibitors of human ADAM17 | P78536 | recombinant ADAM17, EDANS/DABCYL FRET peptide cleavage | inhibition, % at 6.95 µM | 0.83% of 370,000 active | AID 720648;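 active = inhibition above the mean of compounds lying between control limits plus 3 SD, set per campaign, cut at about 8.5% in these data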;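 also: 0% = DMSO-only wells as the low control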
Target sequence (P78536 215-824 limits assumed): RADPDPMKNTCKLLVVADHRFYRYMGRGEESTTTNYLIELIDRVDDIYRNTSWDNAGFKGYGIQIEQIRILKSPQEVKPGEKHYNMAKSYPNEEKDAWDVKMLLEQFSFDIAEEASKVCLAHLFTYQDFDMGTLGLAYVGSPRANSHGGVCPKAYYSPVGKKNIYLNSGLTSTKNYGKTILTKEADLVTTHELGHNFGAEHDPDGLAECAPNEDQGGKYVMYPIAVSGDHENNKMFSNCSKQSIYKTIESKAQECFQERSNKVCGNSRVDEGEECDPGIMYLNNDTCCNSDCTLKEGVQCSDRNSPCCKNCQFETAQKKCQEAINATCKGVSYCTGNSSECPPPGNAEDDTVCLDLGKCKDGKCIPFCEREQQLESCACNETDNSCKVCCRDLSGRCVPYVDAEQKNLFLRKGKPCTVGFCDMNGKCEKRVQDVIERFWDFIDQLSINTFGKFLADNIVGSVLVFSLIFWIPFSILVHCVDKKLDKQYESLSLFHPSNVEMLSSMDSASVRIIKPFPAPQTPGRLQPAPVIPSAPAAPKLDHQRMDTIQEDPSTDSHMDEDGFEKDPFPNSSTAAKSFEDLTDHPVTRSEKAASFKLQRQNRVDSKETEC
proKLK7 act – activators of human kallikrein-7 zymogen | activation, % at 7 µM | AID 652039 | purified proKLK7, EDANS-DABCYL substrate fluorescence; 100% is mature enzyme control, 0% vehicle | P49862 | 0.9% of 370,000 active;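 active = activation above the mean of all tested compounds plus 3 SD, computed per campaign excluding outliers beyond control limits, cut at about 13% in these data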
PLCb3 inh – inhibitors of human phospholipase C beta3. Purified PLC-beta3, fluorogenic substrate, fluorescence. inhibition, % at 12.2 µM. 0.18% of 370,000 active. AID 720704; in the data active = inhibition above about 11%;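 also: 0% = median of compound wells on plate and 100% = full blocker control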
PLCg1 inh – blocks human PLC-gamma1 enzyme activity | P19174 | inhibition, % at 12.2 µM | purified PLC-gamma1, fluorogenic substrate, fluorescence | 0.84% of 370,000 active | AID 720700
HGIII-sPLA2 inh – Blocks human group III sPLA2 activity; 0.56% of 370,000 active; inhibition, % at 12.2 µM; Q9NZ20; QFRET BODIPY PC-A2 liposome hydrolysis, fluorescence;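 active = inhibition above mean plus 3 SD of compounds lying within the high and low control bounds, cut at about 19% in these data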;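 also: 0% = median of test compound wells and 100% = no enzyme DMSO wells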
ADAM10 inh – inhibitors of human ADAM10 | 0.62% of 370,000 active | inhibition, % at 7 µM | recombinant ADAM10, EDANS/DABCYL FRET peptide cleavage, 3 h | AID 720582 | O14672;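 active = inhibition above a per-campaign cutoff equal to the mean of compounds falling between control-based bounds plus 3 SD, cut at about 20% in these data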;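 also: 0% = DMSO wells while the 100% control is not disclosed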
PLCg1 ctr – PLC-gamma1 inhibition, counter-screen for PLC-beta3 hits | shares compounds with PLCg1 inh | purified PLC-gamma1, fluorogenic substrate, fluorescence | inhibition, % at 12.3 µM | 3.1% of 3,300 active
PLCbeta3 conf – human PLC-beta3 inhibition, confirmation; shares compounds with PLCg1 inh; purified PLC-beta3, fluorogenic substrate fluorescence; inhibition, % at 12.3 µM; 1% of 3,300 active; in the data active = inhibition above about 11%
Starred values were filed as active, the others as inactive; i = inactive; . = not tested or not shown. Rows were chosen to be rich in hits. Some 3.4% of all compounds tested hit in one or more screens of this group. Rule as the data show it, unless noted: active = inhibition above about 9.5%; inactive = the rest.

SMILES	ADAM17 inh	proKLK7 act	PLCb3 inh	PLCg1 inh	HGIII-sPLA2 inh	ADAM10 inh	PLCg1 ctr	PLCbeta3 conf
Cc1[nH]n(-c2ccccc2)c(=O)c1C(c1ccc(C(=O)O)cc1)c1c(C)[nH]n(-c2ccccc2)c1=O	3.5	0.3	7.8	25.8*	-1.8	6.5	-10.6	-5.5
CCSC1=C(C#N)C2(CCCCC2)C(C#N)C(=O)N1 (stereo unspecified)	1.7	-0.4	2.3	12.8*	0.2	13.5	-6.4	-4.7
O=C1Nc2ccccc2C1=Nc1cccc([N+](=O)[O-])c1	-1.4	0.4	1.9	-1.7	3.0	4.8	.	.
Cc1nn(C)cc1S(=O)(=O)N1CCN(Cc2ccc(F)cc2Cl)CC1	3.1	-0.9	11.8*	0.5	-0.5	0.4	-1.8	-2.2
Cc1[nH]n(-c2ccccc2)c(=O)c1C(c1cccc([N+](=O)[O-])c1O)c1c(C)[nH]n(-c2ccccc2)c1=O	7.3	0.2	13.7*	31.3*	-2.6	17.2	4.2	3.5
CCC(=O)Nc1ccc(C(=O)NNC(=O)c2ccc(C)cc2)cc1	-0.7	0.2	5.0	4.8	6.4	13.5	.	.
COc1ccc(CC(=O)NCC2CCCN(Cc3cccc(C(F)(F)F)c3)C2)cc1 (stereo unspecified)	1.9	-0.1	-2.7	10.6*	-1.9	0.9	-7.0	-0.1
COCC(=O)N(C)[C@H]1C[C@H]2c3[nH]c4c(-c5ccccc5)cccc4c3CCN2C(=O)[C@H]1[C@H](C)O	-47.5	-1.8	-84.9	-76.3	-16.9	-196.0	.	.
COCCCNC(=O)C[C@H]1C[C@@]2(C(=O)OC)C(=C[C@H](C(C)C)O[C@@H]2C2CC2)N(Cc2ccccc2)C1=O	-3.1	0.2	-0.8	1.2	4.7	-6.1	.	.
N#Cc1ccc2c(c1)NC(=O)C1CCCN21 (stereo unspecified)	-10.9	1.1	-44.9	-26.1	1.8	-28.1	.	.
OCC1OC(n2cnc3c(/C=C(\O)c4ccccc4)ncnc32)C(O)C1O (stereo unspecified)	-0.5	-0.1	-15.7	-6.2	-4.8	-13.9	.	.
Cc1cc(NC(=O)CN2CCN(C/C=C/c3ccccc3)CC2)c([N+](=O)[O-])cc1C	-2.5	0.1	-0.5	9.5*	5.7	5.4	-2.7	-3.3
CCCc1cc(=O)oc2c3c(cc(OCC(=O)NCc4ccncc4)c12)OC(C)(C)CC3	i	-6.8	i	i	-1.6	i	.	.
C(=C\c1ccccc1)/C=N/n1cnnc1	-0.5	0.0	-2.5	10.3*	9.4	-9.3	7.8	3.6
CCS(=O)(=O)N1CCC(C(=O)NCCCN2CCC(Cc3ccccc3)CC2)CC1	-0.7	0.4	1.5	11.0*	0.9	1.0	-2.1	-1.6
C[C@@H]1CN([C@H](C)CO)C(=O)c2cc(NC(=O)Nc3ccc(F)cc3)ccc2O[C@@H](C)CCCCO[C@@H]1CN(C)C(=O)CCCN(C)C	-3.8	0.2	-0.8	0.1	-12.5	-6.0	.	.
CO/N=C/C(C#N)=C/c1ccc(OC)cc1	6.2	0.2	7.3	14.7*	4.2	8.2	-1.9	1.3
COc1ccccc1CN1CCC(n2nccc2NC(=O)c2ccccc2Cl)CC1	2.9	-0.4	0.6	11.3*	-10.5	10.4	-1.9	0.1
CCn1cnnc1SCC(=O)Nc1ccccc1C(=O)NC1CC1	-3.7	-0.1	11.2*	11.5*	-0.3	-2.4	-2.5	0.5
CC[C@]12c3[nH]c4ccc(Cl)cc4c3CCN1C(=O)[C@@H](CC(=O)NCCC1=CCCCC1)C[C@@H]2C(=O)N1CCN(C(=O)C2CC2)CC1	-1.5	0.1	-3.7	-1.2	6.2	-0.8	.	.
CC(C)N(C(=O)[C@H]1C[C@H](CC(=O)NCCN2CCOCC2)C(=O)N2CCc3c([nH]c4ccc(Cl)cc34)[C@]12C)C(C)C	7.0	-0.2	3.4	9.9*	-14.9	7.5	-7.3	-1.3
Cc1cc(C)cc(NC(=O)CCNC(=O)c2ccc([N+](=O)[O-])cc2)c1	2.8	-0.2	-2.9	10.2*	-5.8	10.7	-7.6	-6.0
O=C(COc1ccc(S(=O)(=O)N2CCOCC2)cc1)NC1CC1	4.2	-0.2	1.6	10.1*	10.4	10.1	0.5	3.0
Cc1ccc2nc3ccc(N4CCCCCCC4)nn3c(=O)c2c1	-7.6	2.2	-79.6	-61.7	-1.8	-13.5	.	.
CC(C)(C)NC(=O)CSc1nc(N)c(NC(=O)c2ccccc2F)c(=O)[nH]1	1.7	0.1	12.2*	5.7	5.6	1.6	-2.8	0.9
SMILES	ADAM17 inh	proKLK7 act	PLCb3 inh	PLCg1 inh	HGIII-sPLA2 inh	ADAM10 inh	PLCg1 ctr	PLCbeta3 conf
O=C(NCc1cccs1)c1ccc(Cl)c(S(=O)(=O)N2CCCC2)c1	-0.1	0.4	-5.8	1.5	-3.7	4.0	.	.
O=C(COC(=O)c1ccccc1)NCC1CCCO1 (stereo unspecified)	-3.0	-0.4	1.7	4.0	2.5	2.7	.	.
COc1ccc(C(=O)OCC(=O)NC2CC2)cc1S(=O)(=O)N1CCOCC1	-0.3	-0.4	6.2	9.6*	0.1	8.4	-4.9	-0.3
Cc1ccc(CN(CC(=O)NC(C)(C)C)C(=O)CNC(=O)c2cccs2)cc1	-2.1	-0.1	2.3	0.7	-1.2	1.8	.	.
CC(=O)Nc1cccc(-c2ccnc3c2CC(C(=O)NCC2CCOCC2)O3)c1 (stereo unspecified)	5.1	-0.5	12.6*	12.2*	8.3	7.4	-1.1	2.7
CCOC(=O)C1(C)CCN1C(=O)c1cc(-c2ccc(Cl)cc2)oc1C (stereo unspecified)	3.3	-1.1	-0.1	-0.1	-9.3	12.9	.	.
Cc1ccc(-c2cc(C(=O)Nc3ccccc3C(N)=O)c3ccccc3n2)o1	-12.9	0.4	-203.9	-142.2	-0.2	-30.6	.	.
O=C(NCCc1ccccc1)c1c[nH]c2ccccc2c1=O	1.7	-0.3	11.2*	9.2	-12.9	-0.7	-2.7	-1.8
Cc1[nH]c(=O)[nH]c(=O)c1Sc1ccccc1[N+](=O)[O-]	7.2	-0.2	2.2	12.4*	-1.9	4.0	-3.3	-0.8
CCCc1cc(-n2cnc3ccccc32)n2c(nc3ccccc32)c1C#N	-4.8	-1.4	-68.7	-52.9	-1.6	-21.2	.	.
COC(=O)[C@]12C[C@H](CC(=O)NCC34CC5CC(CC(C5)C3)C4)C(=O)N(CCC3=CCCCC3)C1=C[C@H](C(C)(C)C)O[C@@H]2C	-1.8	0.2	0.2	1.2	-3.3	-3.8	.	.
O=C(c1cccc(Cl)c1)N1CCC(=O)N(C(COCc2cccc(Cl)c2)Cc2ccccc2)CC1 (stereo unspecified)	2.2	-0.2	-2.0	6.8	-9.3	6.1	.	.
CCn1c(CNc2ccc(F)cc2)nnc1SCC(=O)Nc1ccc(OC)cc1	-5.2	-0.1	0.0	-2.6	-3.7	0.4	.	.
OC[C@@H]1[C@@H](c2ccc(F)cc2)C(c2ccccc2)=NN1c1ccccc1	i	-93.0	i	i	3.2	i	.	.
CCOC(=O)N1CCN(C(=O)C[C@H]2C(=O)N(Cc3ccc(OC)cc3)C3=CCCC[C@@]32C(=O)OCC)CC1	-7.3	0.1	2.1	11.2*	3.5	0.6	-7.3	-2.1
CN1CC=C(c2ccccc2)N(c2ccccc2)C1=O	1.1	-1.2	11.8*	4.1	4.2	0.2	-7.4	-2.2
